# Measurements reported in PubChem BioAssay (NCI).
# About 83,000 compounds went through this panel and 20% of them were active in at least one assay; those are over-represented in the sample as a whole.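 Each cell line was grown in a 96-well plate and treated with one concentration of compound for 48 hours. Values below 10 were considered active.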 Unmarked numbers belong to inactive results. Active and inactive are the calls of the source.
# Tests used:
# Assay in all cases: NCI-60 one-dose screen, 48 h (100 = growth as untreated, 0 = no growth, -100 = all killed)
# Settings in all cases: 10 µM unless noted
# SR leukemia = test system: SR leukemia
# RPMI-8226 leukemia = test system: RPMI-8226 leukemia
# OVCAR-4 ovarian = test system: OVCAR-4 ovarian
# SK-OV-3 ovarian = test system: SK-OV-3 ovarian
# IGROV1 ovarian = test system: IGROV1 ovarian
# OVCAR-3 ovarian = test system: OVCAR-3 ovarian
# NCI/ADR-RES ovarian = test system: NCI/ADR-RES ovarian
# T-47D breast = test system: T-47D breast
# BT-549 breast = test system: BT-549 breast
# MDA-MB-435 melanoma = test system: MDA-MB-435 melanoma
# SW-620 colon = test system: SW-620 colon
# MCF7 breast = test system: MCF7 breast
# HCT-116 colon = test system: HCT-116 colon
# HCC-2998 colon = test system: HCC-2998 colon
# KM12 colon = test system: KM12 colon
# OVCAR-8 ovarian = test system: OVCAR-8 ovarian
# HS 578T breast = test system: HS 578T breast
# OVCAR-5 ovarian = test system: OVCAR-5 ovarian
SMILES,growth (SR leukemia),growth (RPMI-8226 leukemia),growth (OVCAR-4 ovarian),growth (SK-OV-3 ovarian),growth (IGROV1 ovarian),growth (OVCAR-3 ovarian),growth (NCI/ADR-RES ovarian),growth (T-47D breast),growth (BT-549 breast),growth (MDA-MB-435 melanoma),growth (SW-620 colon),growth (MCF7 breast),growth (HCT-116 colon),growth (HCC-2998 colon),growth (KM12 colon),growth (OVCAR-8 ovarian),growth (HS 578T breast),growth (OVCAR-5 ovarian)
O=C(NCCNc1nccc(-c2c(-c3cccc(O)c3)nc3sccn23)n1)c1cccc(C(F)(F)F)c1,97%,44.2%,117%,84.2%,62.1%,89.8%,98.3%,69.5%,88%,21.7%,107%,75.3%,74.3%,117%,80.9%,,,
COc1cccc(C2CC(c3cc(OC)c(OC)c(OC)c3)=NN2)c1 (centres undefined),9.95% (active),56.9%,85.5%,89.9%,99.4%,,63.4%,78.7%,,11.9%,51.7%,51.5%,66.5%,83.2%,54.7%,92.9%,111%,
CC(C)(C)C(=O)/C=c1/[nH]c(=O)/c(=C/c2ccccc2O)s1,,60%,67.3%,81.4%,50.1%,20.2%,47.1%,41.3%,71.8%,-25.9% (active),34%,28.1%,21.2%,77.6%,29.9%,66.9%,71.7%,86.9%
Nc1nc(Cl)cc(NCCCCNc2cc(Cl)nc(N)n2)n1,98.9%,96.4%,104%,113%,-19.9% (active),,107%,108%,99.9%,124%,112%,109%,102%,103%,113%,99.5%,126%,
CCOC(=O)n1cnc2c(Cl)ncnc21,110%,116%,107%,94.2%,,112%,246%,100%,,111%,108%,95.2%,101%,2.2% (active),107%,65%,138%,
c1ccc([Se]CCCN2CCN(CCC[Se]c3ccccc3)CC2)cc1,126%,,101%,113%,103%,116%,101%,111%,125%,-44.2% (active),101%,110%,74.5%,115%,109%,119%,110%,121%
CN(C)c1ccc(/C=N/N=C(N)N)cc1,54.8%,,81.9%,82.5%,69.8%,66.3%,50.5%,81.9%,93.3%,-13.9% (active),37.4%,31.9%,52.8%,68.2%,42.6%,91.1%,78.2%,116%
COC(OC)C1(c2ccccc2)NC(=O)NC1=O (centres undefined),74.8%,,113%,102%,142%,126%,116%,106%,114%,111%,109%,104%,99.4%,101%,115%,103%,111%,122%
OCCOCC(F)(F)F,78.7%,90.2%,100%,113%,113%,109%,106%,104%,97.7%,94.4%,100%,105%,106%,104%,113%,116%,,
CC(=O)c1cc2c(c(O)c1C)C(=O)C(=O)c1c(O)cccc1-2,,-32.4% (active),-97.6% (active),-94.3% (active),-37.3% (active),-45.6% (active),-8.15% (active),-28.5% (active),-94.4% (active),-84.3% (active),-69% (active),-55.6% (active),-85.9% (active),-84.2% (active),-50.5% (active),-60.6% (active),-12.3% (active),-80.6% (active)
CNC(=O)NN,104%,91.9%,110%,95.9%,108%,91.8%,105%,92.3%,,102%,93.7%,98.1%,93.6%,101%,101%,97.5%,,
O=c1[nH]ccc2nc(N3CCC(O)CC3)nc(Nc3cccc(C(F)(F)F)c3)c12,,62.6%,91.4%,32.3%,71.2%,68.5%,32.9%,61.6%,16.5%,7.33% (active),48.9%,22.4%,42%,83.8%,23%,45.3%,80.2%,137%
CC(C(C(=O)N1CCCCC1)N1CCCCC1)N1CCCCC1 (centres undefined),71.3%,,116%,103%,160%,119%,112%,107%,111%,109%,108%,104%,97%,107%,113%,105%,103%,117%
CCn1c(SCC(=O)c2ccc(Br)cc2)nnc1-c1cc2c([nH]c3ccccc32)c(-c2cccc(O)c2)n1,,69.4%,71.4%,86.7%,88.5%,80.4%,81.1%,29.4%,71.9%,31.3%,94.1%,40.5%,70.1%,98.4%,66.5%,77.5%,73.7%,95.1%
C=C1c2c(Cl)ccc(O)c2C(O)=C2C(=O)[C@]3(O)C(O)=C(C(N)=O)C(=O)[C@@H](N(C)C)[C@@H]3[C@@H](O)[C@H]12,-8.97% (active),13.2%,23.7%,11.2%,-2.89% (active),-16.2% (active),61.2%,21.8%,-19.7% (active),12.7%,16.4%,29.8%,2.75% (active),8.18% (active),1.27% (active),9.79% (active),,
S=c1n(CNc2ccc(Cl)nn2)nc(-c2cc(Cl)cc(Cl)c2Cl)n1/N=C/c1ccc(Cl)cc1,32.5%,61.2%,87.5%,107%,76.2%,,87.4%,101%,106%,89.3%,103%,87.4%,83.8%,88.6%,97.1%,114%,,
CCn1c(SC)nnc1-c1cc2c([nH]c3ccccc32)c(-c2cccc(O)c2)n1,,30.1%,12.5%,27.5%,35%,-7.34% (active),8.9% (active),10.8%,29.4%,-32.4% (active),33.1%,13.8%,13.2%,41.5%,11.5%,25.4%,12.3%,48.8%
COc1ccc(C[C@H](N)C(=O)N[C@@H]2[C@@H](CO)OC(n3cnc4c(N(C)C)ncnc43)[C@@H]2O)cc1 (some centres undefined),-37.7% (active),12.5%,-32.9% (active),-25.3% (active),-42.3% (active),-94.7% (active),93.4%,-8.69% (active),-72.1% (active),-85.4% (active),-67.8% (active),-7.03% (active),-84.6% (active),-94.6% (active),-85.2% (active),-52.3% (active),,
C=CCn1c(SCC(=O)Nc2ccc(C(=O)/C=C/c3cc(OC)c(OC)c(OC)c3)cc2)nnc1-c1ccc(OC)cc1,,-33.1% (active),19.3%,16.6%,-3.21% (active),-45.9% (active),20.1%,-2.4% (active),-23.8% (active),-38.1% (active),-6.73% (active),0.763% (active),-29.4% (active),-65.8% (active),-33.7% (active),7.47% (active),32.5%,9.19% (active)
